This note sets out measurements from paper PMC9574860, “Chemical Toolkit for PARK7: Potent, Selective, and High-Throughput” (Journal of Medicinal Chemistry, 2022).

In all, about 7,900 compounds went through this assay and about 400 (5.1%) showed an effect of 50% or more. The sample as a whole holds a higher share of strong results than the screen did.

Chain of Parkinson's disease protein 7 (PARK7/DJ1) (Q99497 whole entry, looked up, the tested form may be a part): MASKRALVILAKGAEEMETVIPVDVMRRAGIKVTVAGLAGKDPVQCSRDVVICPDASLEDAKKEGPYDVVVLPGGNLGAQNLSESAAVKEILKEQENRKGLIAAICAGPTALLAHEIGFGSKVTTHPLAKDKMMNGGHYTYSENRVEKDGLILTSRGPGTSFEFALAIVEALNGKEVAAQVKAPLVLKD

This assay has as its target Parkinson's disease protein 7 (PARK7/DJ1) (human, UniProt Q99497). The assay can be described thus: primary screen, percent inhibition; read as competition with a fluorescent probe by fluorescence polarization; higher = more effect of the substance. The note with it: 100 µM. Here is the method: The screen was conducted using the conditions as described above in 1536-well plates (Corning 3724) with a reaction volume of 8 μL per well. The compound library containing 7887 covalent fragments was purchased at Enamine Ltd. and received as 100 mM DMSO stocks in 384 well LDV Echo plates (Labcyte LP-0200). Stock solutions of 0.26 μM PARK7 and 80 nM JYQ-107 were prepared. Using a Labcyte Echo550 acoustic dispenser, 8 nL of the DMSO stock solution of the library compounds was transferred from the source plates into the empty 1536-well screening plates to obtain a 100 μM final compound concentration. Next, PARK7 (6 μL, final concentration 0.2 μM) was dispensed using a Biotek MultiflowFX liquid dispenser and incubated for 2 h, followed by dispensing the probe JYQ-107 (2 μL, final concentration 20 nM). After 2 h incubation, the FP signal was recorded on a BMG Labtech PHERAstar plate reader (λex/em 480/520 nm). The relative loss of FP signal compared with reference controls was used to calculate the remaining enzyme activity.
`CC1CC1C(=O)N[C@H]1CC[C@@H](CS(=O)(=O)F)C1` (stereo in doubt) came in with an Inhibition % of 90.9%.
